Assay outcomes (PubChem BioAssay)
MRP-1 activ: MRP-1 activation; H69AR cells + doxorubicin, viability rescue, CellTiter-Glo; viability increase, % at 10 µM; 140,000 tested, 0.61% active; AID 799;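 active = viability gain under doxorubicin at or above a set limit, the compound median plus 3 SD, cut at about 4.7% in these data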;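 note: MRP-1 overexpressing cells given doxorubicin 25 µM after compound pretreatment; 18-22 h compound pretreatment then 72 h with doxorubicin before readout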
MRP resist rev: reverses drug resistance mediated by MRP | 85,000 tested, 0.04% active | H69AR cells + 2 uM doxorubicin, CellTiter-Glo, 72 h | differential viability (reversal), % at 10 µM | AID 602;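 active = viability drop by adding the cancer drug above about 55%, with treated viability meeting a 40% cutoff, limit read from the data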;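 note: larger differential means the compound sensitizes cells more to doxorubicin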
CYP2C19 inh: human CYP2C19 inhibition; P33261; CYP2C19 Supersomes, luciferin-H EGE luminescence, 30 min; inhibition, % at 5 µM; 96,000 tested, 21% active;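 active = CYP2C19 inhibition above a set limit at 5 µM in the primary screen, cut at about 50% in these data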
CYP2C19 act: cytochrome P450 2C19 (human) activation; recombinant CYP2C19, luciferin-H EGE luminescence; stronger effect = higher value; 0 = fully inhibited enzyme, 1 = untreated enzyme; activation factor at 5 µM; 96,000 tested, under 10 active; AID 1025;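 active = activation factor of at least 2 at 5 µM in the primary screen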
CYP2C9 activ: activators of human CYP2C9; P11712; recombinant CYP2C9, luciferin-H conversion, luminescence; stronger effect = higher value; factor 1 = untreated enzyme, 0 = blocked; activation factor at 5 µM; 96,000 tested, 1.4% active;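 active = activation factor of 2 or more for CYP2C9 at a 5 µM dose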
Target sequence (P11712 whole entry, looked up): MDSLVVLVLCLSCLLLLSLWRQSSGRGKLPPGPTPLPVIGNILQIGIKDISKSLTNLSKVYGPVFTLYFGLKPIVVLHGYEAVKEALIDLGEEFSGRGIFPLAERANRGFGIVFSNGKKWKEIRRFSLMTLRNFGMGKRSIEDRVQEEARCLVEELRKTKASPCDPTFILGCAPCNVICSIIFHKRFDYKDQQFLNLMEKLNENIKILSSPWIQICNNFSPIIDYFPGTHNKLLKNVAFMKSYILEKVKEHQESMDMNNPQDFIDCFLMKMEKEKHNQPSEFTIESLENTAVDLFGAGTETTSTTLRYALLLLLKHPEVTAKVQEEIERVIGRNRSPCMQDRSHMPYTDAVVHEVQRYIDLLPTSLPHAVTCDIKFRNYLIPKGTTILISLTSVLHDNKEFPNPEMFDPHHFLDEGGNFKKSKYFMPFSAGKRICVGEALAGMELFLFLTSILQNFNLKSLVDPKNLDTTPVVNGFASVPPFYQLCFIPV
CYP2C9 inhib: inhibitors of human CYP2C9; CYP2C9 Supersomes, luciferin-H conversion, luminescence; 96,000 tested, 20% active; P11712; inhibition, % at 5 µM;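 active = blocking of liver enzyme CYP2C9 beyond about 50% at 5 µM, limit read from the data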
Large screens that a line does not name were inactive. Sampled rows, rich in hits. Any-hit rate of the full collection: about 21%.

O=C(NCc1ccc(Cl)cc1)c1cc(-c2cccs2)on1	CYP2C19 inh 51.0, CYP2C9 inhib 59.5
CCOC(=O)c1oc2cc(O)ccc2c(=O)c1-c1ccc(OC)cc1	none
COc1cccc(N(C(=O)CNC(=O)c2ccco2)C(C(=O)NC2CCCCC2)c2ccncc2)c1 (stereo not given)	CYP2C19 inh 57, CYP2C9 inhib 76
CCOC(=O)c1c(NC(=O)C(F)(OC)C(F)(F)F)sc(C(=O)N2CCCCC2)c1C (stereo not given)	CYP2C9 inhib 76.3
COC(=O)c1cc2c(-c3ccccc3)c(C)c3ccccn3c-2c1C(=O)OC	CYP2C19 inh 67, CYP2C9 inhib 88 (no result: MRP resist rev)
CCc1nc(SCC(=O)c2ccc(C)c(C)c2)n[nH]1	CYP2C19 inh 97, CYP2C9 activ 2.3
Cc1ccc(-n2ncc(C(=O)O)c2C2CCN(C(=O)OC(C)(C)C)CC2)cc1	none
O=C(CCCSc1nc(-c2ccco2)cc(C(F)(F)F)n1)Nc1ccc2c(c1)OCO2	CYP2C9 inhib 78.9
NC(=O)C1CCN(C(=O)c2ccc(NC3=NC4CS(=O)(=O)CC4S3)cc2)CC1 (stereo not given)	none (no result: MRP resist rev)
Cc1cccc(Nc2nc(N3CCCC3)nc(N3CCCC3)n2)c1	none
Cc1ccc(C23CC4CC(CC(C(=O)N5CCOCC5)(C4)C2)C3)cc1	CYP2C19 inh 76.5, CYP2C9 inhib 56.7
Cc1nc(=O)c(-c2ccccc2)c(C)n1-c1cccc(C(=O)O)c1	MRP-1 activ 6.0
COc1cc(CN2CCC(C(=O)N3CCN(c4ccccc4F)CC3)CC2)cc(OC)c1O	CYP2C9 inhib 69.8 (no result: MRP resist rev)
O=C(CSCc1ccc(Cl)cc1)NCC1CCCO1 (stereo not given)	none
O=C(CSc1nc2ccccc2c(=O)n1NC(=O)Cc1ccccc1)NCCc1ccccc1	CYP2C9 inhib 94
COc1ccc(-c2nc(SCC(=O)NCc3ccco3)c(-c3ccccc3)[nH]2)cc1OC	CYP2C19 inh 78, CYP2C9 inhib 65
Cc1ccc(S(=O)(=O)N/N=C2/CC(c3ccccc3)Oc3ccccc32)cc1 (stereo not given)	CYP2C9 inhib 80
CC(C)CNC(=O)c1ccccc1SCC(=O)NC12CC3CC(CC(C3)C1)C2	none (no result: MRP resist rev, CYP2C19 inh, CYP2C19 act, CYP2C9 activ, CYP2C9 inhib)
CCOC(=O)C1CCC(CNCc2ccc(Cl)cc2)CC1 (stereo not given)	none (no result: MRP resist rev, CYP2C19 inh, CYP2C19 act, CYP2C9 activ, CYP2C9 inhib)
CC(=O)c1c(C)[nH]c(C(=O)OCC(=O)NCCc2ccc(Cl)cc2)c1C	CYP2C19 inh 87.0, CYP2C9 inhib 87.3
CC(C)Nc1nnc(SCC(=O)Nc2ccc(F)cc2)s1	CYP2C19 inh 91, CYP2C9 inhib 70
N#Cc1cnn(Cc2ccccc2)c1N	none
COc1cccc(N=Nc2c(N)[nH]n3c(=O)cc(-c4ccccc4)nc23)c1	none (no result: MRP resist rev)
Cc1cc(C)nc(SCc2nnc(SCC(=O)N3CCCc4ccccc43)o2)n1	CYP2C19 inh 80
O=c1c2cnn(-c3ccccc3Cl)c2ncn1Cc1cccnc1	CYP2C19 inh 53
CN(C)S(=O)(=O)c1cccc(NC(=O)COC(=O)c2cn(-c3ccccc3)nc2-c2ccccc2)c1	none (no result: MRP resist rev, CYP2C19 inh, CYP2C19 act, CYP2C9 activ, CYP2C9 inhib)
Cc1c(NS(=O)(=O)c2cccc3nsnc23)c(=O)n(-c2ccccc2)n1C	none (no result: CYP2C19 inh, CYP2C19 act, CYP2C9 activ, CYP2C9 inhib)
O=S(=O)(c1ccc2c(c1)nc(COc1ccc(Cl)cc1)n2CC1CCCO1)N1CCOCC1 (stereo not given)	none
CCOc1nc(CC)nc(NC(=O)NS(=O)(=O)c2ccccc2Cl)n1	none
CCOC(=O)c1cn2nc(-c3ccc(OC)cc3)cc2nc1C1CCN(C(=O)OC(C)(C)C)CC1	CYP2C9 inhib 63.4
O=C(CN1CCN(S(=O)(=O)c2ccccc2)CC1)Nc1ccc2c(c1)OCO2	none
O=C(c1ccc([N+](=O)[O-])cc1)N1CCSC1c1ccc(Cl)cc1 (stereo not given)	none (no result: MRP resist rev, CYP2C19 inh, CYP2C19 act, CYP2C9 activ, CYP2C9 inhib)
COc1ccc(N(CC(=O)Nc2cc(C(=O)O)ccc2C)S(=O)(=O)c2c(C)noc2C)cc1	none
CCN=C1SC(CC(=O)NC(N)=O)C(=O)N1CC (stereo not given)	none
Cc1cc(C)cc(-n2c(C)cc(/C=C3\C(=N)N4N=C(CC(C)C)SC4=NC3=O)c2C)c1	MRP-1 activ 4.7 (no result: MRP resist rev, CYP2C19 inh, CYP2C19 act, CYP2C9 activ, CYP2C9 inhib)
Cc1cc(Br)ccc1OCCn1ccnc1	none (no result: MRP resist rev, CYP2C19 inh, CYP2C19 act, CYP2C9 activ, CYP2C9 inhib)
Cc1ccc(C(=O)CC2(O)C(=O)N(C)c3ccc(Br)cc32)c(C)c1 (stereo not given)	CYP2C19 inh 62.5, CYP2C9 inhib 55.1
C=C(C)CN1C(=O)C(O)(CC(=O)c2ccc3c(c2)OCCO3)c2ccccc21 (stereo not given)	CYP2C19 inh 81.7
COc1ccc(C)cc1NC(=O)CN(c1ccccc1)S(C)(=O)=O	CYP2C9 inhib 51
Cc1cc(C)n2c(Nc3ccc4c(c3)OCCO4)c(-c3ccco3)nc2n1	CYP2C9 inhib 62 (no result: MRP resist rev)
Cc1ccc(C(=O)Nc2ccc(S(=O)(=O)N3CCc4ccccc4C3)cc2)o1	CYP2C19 inh 61.0
CCOc1ccc(C(C)NC(=O)Nc2ccccc2C(=O)OC)cc1 (stereo not given)	CYP2C19 inh 70
CC(=O)N(c1ccccc1)C(C)c1nc(C#N)c(C#N)nc1C (stereo not given)	none (no result: MRP resist rev, CYP2C19 inh, CYP2C19 act, CYP2C9 activ, CYP2C9 inhib)
CCOc1cc(CNCc2ccncc2)cc(Br)c1OCc1ccccc1F	CYP2C19 inh 85, CYP2C9 inhib 91 (no result: MRP resist rev)
CCOc1ccc(-n2c(SCC(=O)Nc3ccc(OC)cc3)nc3c(c2=O)SCC3)cc1	none
CN1CCN(c2nc3c(c(=O)n(C)c(=O)n3C)n2CC(=O)C23CC4CC(CC(C4)C2)C3)CC1	none
O=C(COC(=O)c1ccccn1)Nc1cccc(Cl)c1Cl	CYP2C19 inh 84
